# Source: PubChem BioAssay (NCATS)
# Several values for one entry are separate records, joined by “and”; a condition that tells them apart may be missing. Identical values can stand only once. Results filed as inconclusive are left out. More than one record can exist for a structure, and the calls need not agree. Activity calls are given as the source filed them. Unless noted, the call rests on the fitted dose curve; in most records, active means well fitted curve in either direction with a large enough effect (not every such curve was filed as active); inconclusive means small, poorly fitted or top-dose-only effect, or another doubt; inactive means flat fitted curve, though single readings scatter.
# How the values were obtained:
# [1] = AP1 Signaling Pathway (AID 357); conditions: ME-180 AP-1-bla reporter, EGF-induced, beta-lactamase ratio, 5 h;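 further: ME-180 reporter cells stimulated with EGF at its EC50 level; on the % scale 0 is the no-effect control and ±100 the full control effect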
# Method in brief: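 Cells are seeded overnight, exposed to compound titrations and an EC50 level of EGF for 5 hours at 37 °C, then loaded with CCF4 dye for 2.5 hours. Beta-lactamase activity under the AP-1 element is read as a blue/green ratio.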
# [2] = molecular target: Cytochrome P450 1A2 (Homo sapiens) (UniProt P05177); test: p450-cyp1a2 (AID 410; calls by dose curve; further: potency means the concentration at half of the fitted maximal effect;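 on activity change, negative = inhibition: -100% = full effect of reference inhibitor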); conditions: recombinant CYP1A2, luciferin-ME demethylation, luminescence; series mostly up to 57 µM
# Method in brief: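 Inhibition was calculated relative to 57 uM furafylline (full inhibition). The reaction used human CYP1A2 at 20nM with Luciferin-ME at its Km, 100uM, driven by an NADPH-regenerating system for 60 min at room temperature.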
# [3] = NFAT Signaling Pathway (AID 444); conditions: Jurkat NFAT-bla M1, carbachol, beta-lactamase ratio, 5 h;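 further: carbachol stimulus at about its EC50 of 1 µM final; on the % scale 0 is the no-effect control and ±100 the full control effect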
# Method in brief: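 Read-out: CCF4 FRET ratio (460 nm/530 nm) after 1 h RT dye loading, used for %activity and AC50 from titration series. Cells: Jurkat NFAT-β-lactamase/M1 line, treated with compound plus 1 uM carbachol for 5 h, 37 °C.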
# [4] = Stat Signaling Pathway (AID 446); conditions: ME-180 SIE beta-lactamase reporter, IL-6 stimulated, 5 h;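 further: ME-180 cervical cancer cells given 40 pM IL-6 alongside compound; SIE-controlled beta-lactamase reporter measured as 460/530 nm FRET emission ratio; on the % scale 0 is the no-effect control and ±100 the full control effect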
# Method in brief: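 Reporter line: ME-180 cervical carcinoma, SIE-beta-lactamase. Treatment: compound with 40 pM IL-6, 5 hrs, 37 C, in low-serum OPTI-MEM with 10 mM HEPES pH 7.3. Detection: 460/530 nm fluorescence.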
# [5] = molecular target: Lysosomal acid glucosylceramidase (Homo sapiens) (UniProt P04062); test: Glucocerebrosidase-p2 (AID 348; in the data active means potency below about 10 µM; further: potency means the concentration at half of the fitted maximal effect); conditions: purified GBA, blue fluorogenic substrate, 40 min
# Method in brief: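 Compounds titrated from 0.6 nM upwards against 0.2 nM enzyme in pH 5.9 citric acid/KH2PO4, taurocholate, tween-20; blue fluorogenic substrate 80 uM, 40 min room temperature, stopped and read Ex 365/Em 440 for AC50.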
# [6] = at 38 µM (top of the series) unless noted
# Sequence of Lysosomal acid glucosylceramidase (Homo sapiens) (P04062 whole entry, looked up): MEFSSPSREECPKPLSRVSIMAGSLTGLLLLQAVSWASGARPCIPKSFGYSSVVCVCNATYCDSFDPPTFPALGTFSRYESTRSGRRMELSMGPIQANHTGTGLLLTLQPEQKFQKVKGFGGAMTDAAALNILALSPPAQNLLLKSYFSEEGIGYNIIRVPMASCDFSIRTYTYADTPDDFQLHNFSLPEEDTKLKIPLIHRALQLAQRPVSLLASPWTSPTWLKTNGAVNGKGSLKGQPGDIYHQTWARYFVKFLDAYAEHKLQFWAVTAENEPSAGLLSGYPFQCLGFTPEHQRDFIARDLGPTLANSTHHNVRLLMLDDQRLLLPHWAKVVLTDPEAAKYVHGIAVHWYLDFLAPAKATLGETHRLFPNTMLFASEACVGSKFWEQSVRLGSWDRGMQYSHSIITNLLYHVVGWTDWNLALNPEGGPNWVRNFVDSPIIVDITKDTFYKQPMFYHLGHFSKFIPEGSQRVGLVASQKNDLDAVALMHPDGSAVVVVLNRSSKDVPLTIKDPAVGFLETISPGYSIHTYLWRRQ
# Sequence of Cytochrome P450 1A2 (Homo sapiens) (P05177 whole entry, looked up): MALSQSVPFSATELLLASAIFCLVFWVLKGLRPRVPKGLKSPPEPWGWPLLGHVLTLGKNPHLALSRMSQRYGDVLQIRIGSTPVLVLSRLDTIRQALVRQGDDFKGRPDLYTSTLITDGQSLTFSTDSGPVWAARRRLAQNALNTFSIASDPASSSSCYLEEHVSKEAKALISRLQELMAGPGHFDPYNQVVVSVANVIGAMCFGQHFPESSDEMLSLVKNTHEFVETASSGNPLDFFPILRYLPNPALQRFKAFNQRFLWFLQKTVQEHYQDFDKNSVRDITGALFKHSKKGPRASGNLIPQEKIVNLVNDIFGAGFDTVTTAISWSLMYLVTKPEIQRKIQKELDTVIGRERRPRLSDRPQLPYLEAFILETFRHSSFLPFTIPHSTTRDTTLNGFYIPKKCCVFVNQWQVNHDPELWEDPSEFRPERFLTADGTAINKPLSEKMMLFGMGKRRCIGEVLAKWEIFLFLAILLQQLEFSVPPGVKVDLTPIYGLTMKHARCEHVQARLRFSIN
compound,measurement,setting,value
NO,"activity change, negative = inhibition",[1]; at 38 µM (top of the series),6.61% (inactive)
same,Potency,[2],inactive
same,"activity change, negative = inhibition",[3]; [6],-5.23% (inactive)
same,"activity, negative = inhibition",[4]; at 38 µM (top of the series),11.6% (inactive)
COc1cc(OC)c(/C=C2/C(=O)Nc3ccccc32)c(OC)c1,"activity change, negative = inhibition",[1]; at 38 µM (top of the series),-28.2% (inactive)
same,Potency,[2],0.501 µM (active)
same,"activity change, negative = inhibition",[3]; [6],-8.19% (inactive)
CNCC[C@H](Oc1ccc(C(F)(F)F)cc1)c1ccccc1,"activity change, negative = inhibition",[1]; at 17.2 µM (top of the series),21.4% (inactive)
same,"activity change, negative = inhibition",[1]; at 38 µM (top of the series),29.8% (inactive) and 23.7% (inactive)
same,Potency,[2],20 µM (active) and 5.01 µM (active) and 31.6 µM (active)
same,"activity change, negative = inhibition",[3]; [6],-28% (inactive) and -21.6% (inactive) and -27.9% (inactive)
same,"activity, negative = inhibition",[4]; at 17.2 µM (top of the series),-1.77% (inactive)
same,"activity, negative = inhibition",[4]; at 38 µM (top of the series),-30.6% (inactive) and 21.5% (inactive)
COc1cccc(C(=O)NCCN2CCN(c3ccc(Cl)cc3)CC2)c1,"activity change, negative = inhibition",[1]; at 38 µM (top of the series),-7.5% (inactive)
same,Potency,[2],12.6 µM (active)
same,"activity change, negative = inhibition",[3]; [6],2.58% (inactive)
same,"activity, negative = inhibition",[4]; at 38 µM (top of the series),0.921% (inactive)
O=C1NC(O)=NC1(c1ccccc1)c1ccccc1,"activity change, negative = inhibition",[1]; at 38 µM (top of the series),1.51% (inactive)
same,Potency,[2],inactive
same,"activity change, negative = inhibition",[3]; [6],-13.5% (inactive)
same,"activity, negative = inhibition",[4]; at 38 µM (top of the series),-6.76% (inactive)
CC(C)(C=O)Cc1cc(C(C)(C)C)c(O)c(C(C)(C)C)c1,"activity change, negative = inhibition",[1]; at 38 µM (top of the series),5.89% (inactive)
same,Potency,[2],25.1 µM (active)
same,"activity change, negative = inhibition",[3]; [6],-17.5% (inactive)
same,"activity, negative = inhibition",[4]; at 38 µM (top of the series),-12.1% (inactive)
NC(=O)C(=O)O,"activity change, negative = inhibition",[1]; at 38 µM (top of the series),0.648% (inactive)
same,Potency,[2],inactive
same,"activity change, negative = inhibition",[3]; [6],5.77% (inactive)
same,"activity, negative = inhibition",[4]; at 38 µM (top of the series),-1.18% (inactive)
O=S(=O)(c1cccc2c(I)cccc12)N1CCCNCC1,"activity change, negative = inhibition",[1]; at 38 µM (top of the series),5.61% (inactive)
same,Potency,[2],10 µM (active)
same,"activity change, negative = inhibition",[3]; [6],-18.6% (inactive)
NCCCCCCCCCCN,"activity change, negative = inhibition",[1]; at 38 µM (top of the series),4.16% (inactive)
same,Potency,[2],inactive
same,"activity change, negative = inhibition",[3]; [6],0.00398% (inactive)
same,"activity, negative = inhibition",[4]; at 38 µM (top of the series),-2.37% (inactive)
O=C(O)CC[C@@H](C(=O)O)N1C(=O)c2ccccc2C1=O,Potency,[5],> 11.4 µM (inactive)
same,Potency,[2],inactive
same,"activity change, negative = inhibition",[3]; at 7.69 µM (top of the series),15.2% (inactive)
same,"activity change, negative = inhibition",[3]; at 38 µM (top of the series),-1.84% (inactive)
same,"activity, negative = inhibition",[4]; at 7.69 µM (top of the series),3.89% (inactive)
same,"activity, negative = inhibition",[4]; at 38 µM (top of the series),0.0495% (inactive)
CN1[C@@H]2CC[C@H]1CC(OC(c1ccccc1)c1ccccc1)C2 (stereo partly drawn),Potency,[5],> 11.4 µM (inactive)
same,"activity change, negative = inhibition",[1]; at 7.69 µM (top of the series),12.3% (inactive)
same,Potency,[2],inactive
same,"activity change, negative = inhibition",[3]; [6],-83.5% [at 7.69 µM] (active)
same,"activity, negative = inhibition",[4]; at 7.69 µM (top of the series),0.0599% (inactive)
same,"activity, negative = inhibition",[4]; at 38 µM (top of the series),-14.8% (inactive)
O=C(O)c1cc(=O)c2c(Cl)cc(Cl)cc2[nH]1,"activity change, negative = inhibition",[1]; at 38 µM (top of the series),-8.48% (inactive)
same,Potency,[2],inactive
same,"activity change, negative = inhibition",[3]; [6],0.544% (inactive)
same,"activity, negative = inhibition",[4]; at 38 µM (top of the series),15.7% (inactive)
CCCCN1CCC(n2c(=O)[nH]c3ccccc32)CC1,"activity change, negative = inhibition",[1]; at 38 µM (top of the series),-4.94% (inactive)
same,Potency,[2],inactive
same,"activity change, negative = inhibition",[3]; [6],4.7% (inactive)
CN(C)C(N)=NCCC[C@H](N)C(=O)O,"activity change, negative = inhibition",[1]; at 38 µM (top of the series),3.1% (inactive)
same,Potency,[2],inactive
same,"activity change, negative = inhibition",[3]; [6],-0.969% (inactive)
same,"activity, negative = inhibition",[4]; at 38 µM (top of the series),-11.7% (inactive)
COC(=O)c1c(C)[nH]c(C)c1C(=O)c1ccccc1Cc1ccccc1,"activity change, negative = inhibition",[1]; at 38 µM (top of the series),-27.5% (inactive)
same,Potency,[2],1.26 µM (active) and 251 nM (active)
same,"activity change, negative = inhibition",[3]; [6],4.44% (inactive)
same,"activity, negative = inhibition",[4]; at 38 µM (top of the series),-23% (inactive)
c1ccc(-c2ccccn2)nc1,"activity change, negative = inhibition",[1]; at 38 µM (top of the series),11.7% (inactive)
same,Potency,[2],25.1 µM (active)
same,"activity change, negative = inhibition",[3]; [6],-2.98% (inactive)
same,"activity, negative = inhibition",[4]; at 38 µM (top of the series),6.11% (inactive)
CN1CCc2cc(NC(=O)Nc3cccnc3)ccc21,"activity change, negative = inhibition",[1]; at 38 µM (top of the series),-1.43% (inactive)
same,Potency,[2],0.0794 µM (active)
same,"activity change, negative = inhibition",[3]; [6],4.73% (inactive)
same,"activity, negative = inhibition",[4]; at 38 µM (top of the series),4.31% (inactive)
Clc1ccccc1-c1nc(-c2ccncc2)no1,Potency,[5],> 11.4 µM (inactive)
same,Potency,[2],0.0794 µM (active)
same,"activity change, negative = inhibition",[3]; [6],-8.15% [at 7.69 µM] (inactive)
same,"activity, negative = inhibition",[4]; at 7.69 µM (top of the series),-6.11% (inactive)
O=C(Nc1cccc(C(=O)Nc2ccc(S(=O)(=O)O)c3cc(S(=O)(=O)O)cc(S(=O)(=O)O)c23)c1)Nc1cccc(C(=O)Nc2ccc(S(=O)(=O)O)c3cc(S(=O)(=O)O)cc(S(=O)(=O)O)c23)c1,"activity change, negative = inhibition",[1]; at 38 µM (top of the series),-2.72% (inactive)
same,Potency,[2],inactive
same,"activity change, negative = inhibition",[3]; [6],4.75% (inactive)
same,"activity, negative = inhibition",[4]; at 38 µM (top of the series),-0.505% (inactive)
NCCNC(=O)c1ncsc1-c1cccc(F)c1,"activity change, negative = inhibition",[1]; at 38 µM (top of the series),0.181% (inactive)
same,Potency,[2],10 µM (active)
same,"activity change, negative = inhibition",[3]; [6],-3.73% (inactive)
same,"activity, negative = inhibition",[4]; at 38 µM (top of the series),3.48% (inactive)
O=C(O)c1cc([N+](=O)[O-])ccc1NCCCc1ccccc1,"activity change, negative = inhibition",[1]; at 38 µM (top of the series),-8.1% (inactive)
same,Potency,[2],31.6 µM (active)
same,"activity change, negative = inhibition",[3]; [6],5.3% (inactive)
same,"activity, negative = inhibition",[4]; at 38 µM (top of the series),-16.2% (inactive)
Cc1ccc(C(=O)c2ccc(CC(=O)O)n2C)cc1,"activity change, negative = inhibition",[1]; at 17.2 µM (top of the series),6.83% (inactive)
same,Potency,[2],inactive
same,"activity change, negative = inhibition",[3]; [6],-1.3% [at 17.2 µM] (inactive)
same,"activity, negative = inhibition",[4]; at 17.2 µM (top of the series),-8.7% (inactive)
C[N+]1(C)CCC(OC(=O)C(c2ccccc2)c2ccccc2)CC1,"activity change, negative = inhibition",[1]; at 38 µM (top of the series),10.3% (inactive)
same,Potency,[2],10 µM (active) and inactive
same,"activity change, negative = inhibition",[3]; [6],-75% (active)
same,"activity, negative = inhibition",[4]; at 38 µM (top of the series),22.3% (inactive)
Nc1cc(-c2ccncc2)c[nH]c1=O,"activity change, negative = inhibition",[1]; at 17.2 µM (top of the series),-9.46% (inactive)
same,Potency,[2],15.8 µM (active)
same,"activity change, negative = inhibition",[3]; [6],-1.83% [at 17.2 µM] (inactive)
same,"activity, negative = inhibition",[4]; at 17.2 µM (top of the series),-17.5% (inactive)
N#C/C(=C\c1ccc(O)c(O)c1)C(=O)NCc1ccccc1,"activity change, negative = inhibition",[1]; at 38 µM (top of the series),-8.08% (inactive)
same,Potency,[2],12.6 µM (active) and 7.94 µM (active)
same,"activity change, negative = inhibition",[3]; [6],-14.7% (inactive)
same,"activity, negative = inhibition",[4]; at 38 µM (top of the series),-18.4% (inactive)
